# PubChem BioAssay AID1159580 (chemical genetic matrix, 2015)
# About 2,000 (36%) of roughly 5,500 compounds were called active. Another 18% or so got no clear call; they are omitted. Some of the results follow. A number with no mark means an inactive call. Rule as the data show it: active = normalized growth mostly below about 0.91 (no sharp cut-off); inconclusive = no clear call, values can overlap the other calls; inactive = mostly above about 0.92.
# Assay: chemical genetic growth profiling, strain panel (AID 1159580);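 also: tested at 20 µM; growth read once vehicle control cultures reached saturation at 30 °C; 1 = growth at the plate median or of vehicle wells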
# Details: S. cerevisiae deletion strains, growth OD
# [1] = locus YAL013W, strain DEP1, stronger effect = lower value
# [2] = locus YGR078C, strain PAC10, stronger effect = lower value
# [3] = locus YMR263W, strain SAP30, stronger effect = lower value
# [4] = locus YMR307W, strain GAS1, stronger effect = lower value
# [5] = locus YNL128W, strain TEP1, stronger effect = lower value
# [6] = locus YNL153C, strain GIM3, stronger effect = lower value
# [7] = locus YPL055C, strain LGE1, stronger effect = lower value
# [8] = locus YBR229C, strain ROT2, stronger effect = lower value
# [9] = locus YDL101C, strain DUN1, stronger effect = lower value
# [10] = locus YDR150W, strain NUM1, stronger effect = lower value
# [11] = locus YEL061C, strain CIN8, stronger effect = lower value
# [12] = locus YGR229C, strain SMI1, stronger effect = lower value
# [13] = locus YHR030C, strain SLT2, stronger effect = lower value
# [14] = locus YHR087W, strain rtc3, stronger effect = lower value
# [15] = locus YJR043C, strain POL32, stronger effect = lower value
# [16] = locus YJR075W, strain HOC1, stronger effect = lower value
# [17] = locus YLR039C, strain RIC1, stronger effect = lower value
# [18] = locus YLR058C, strain SHM2 (second series), stronger effect = lower value
# [19] = locus YLR085C, strain ARP6, stronger effect = lower value
# [20] = locus YLR262C, strain YPT6, stronger effect = lower value
# [21] = locus YML094W, strain GIM5, stronger effect = lower value
# [22] = locus YMR219W, strain ESC1, stronger effect = lower value
# [23] = locus YNL298W, strain CLA4 (second series), stronger effect = lower value
# [24] = locus YNL322C, strain KRE1, stronger effect = lower value
# [25] = locus YNR030W, strain Alg12, stronger effect = lower value
# [26] = locus YPL241C, strain CIN2, stronger effect = lower value
# [27] = locus YPR135W, strain CTF4, stronger effect = lower value
compound,measurement,setting,value
Nc1ncnc2c1ncn2[C@@H]1O[C@H](C(=O)NC2CC2)[C@H](O)C1O (some centres undefined),normalized growth,[1],1
same,normalized growth,"locus YAL040C, strain CLN3, stronger effect = lower value",0.986
same,normalized growth,"locus YCL061C, strain MRC1 (second series), stronger effect = lower value",1
same,normalized growth,"locus YER002W, strain NOP16, stronger effect = lower value",1
same,normalized growth,[2],1.01
same,normalized growth,[3],0.986
same,normalized growth,[4],1.04
same,normalized growth,[5],0.998
same,normalized growth,[6],1.03
same,normalized growth,"locus YNL175C, strain NOP13, stronger effect = lower value",1
same,normalized growth,"locus YNL197C, strain WHI3, stronger effect = lower value",0.986
same,normalized growth,"locus YNL224C, strain SQS1, stronger effect = lower value",1.01
same,normalized growth,"locus YOR083W, strain WHI5 (second series), stronger effect = lower value",1.01
same,normalized growth,[7],1
COC(=O)CSCCc1nc(-c2ccc([N+](=O)[O-])cc2)cs1,normalized growth,[1],1
same,normalized growth,[8],0.972
same,normalized growth,"locus YCL061C, strain MRC1, stronger effect = lower value",0.97
same,normalized growth,[9],0.967
same,normalized growth,"locus YDL134C, strain PPH21, stronger effect = lower value",0.976
same,normalized growth,[10],0.991
same,normalized growth,[11],0.986
same,normalized growth,[2],0.978
same,normalized growth,[12],0.965
same,normalized growth,[13],0.683 (active)
same,normalized growth,[14],0.987
same,normalized growth,[15],0.971
same,normalized growth,[16],0.946
same,normalized growth,[17],0.919
same,normalized growth,[18],0.964
same,normalized growth,[19],0.717 (active)
same,normalized growth,[20],0.915
same,normalized growth,[21],0.994
same,normalized growth,[22],0.975
same,normalized growth,[3],0.968
same,normalized growth,[6],1.01
same,normalized growth,[23],0.927
same,normalized growth,[24],0.965
same,normalized growth,[25],0.969
same,normalized growth,[7],0.971
same,normalized growth,[26],0.911
same,normalized growth,[27],0.894
O=[N+]([O-])c1ccc(-c2nn[nH]n2)cc1,normalized growth,[1],0.992
same,normalized growth,[8],0.987
same,normalized growth,[9],0.988
same,normalized growth,[10],1.01
same,normalized growth,[11],1.01
same,normalized growth,[2],0.989
same,normalized growth,[12],0.987
same,normalized growth,[13],0.955
same,normalized growth,[14],0.993
same,normalized growth,[15],1.01
same,normalized growth,[16],0.992
same,normalized growth,"locus YKL190W, strain CNB1, stronger effect = lower value",0.975
same,normalized growth,[17],0.968
same,normalized growth,[18],0.984
same,normalized growth,[19],1.04
same,normalized growth,[20],0.871
same,normalized growth,[21],1.04
same,normalized growth,[22],0.994
same,normalized growth,[3],1.01
same,normalized growth,[4],1.11
same,normalized growth,[5],0.971
same,normalized growth,[6],0.995
same,normalized growth,[23],0.965
same,normalized growth,[24],0.99
same,normalized growth,[25],0.98
same,normalized growth,[7],0.993
same,normalized growth,[26],0.999
same,normalized growth,[27],0.967
